# Screening data deposited in PubChem BioAssay by National Center for Advancing Translational Sciences (NCATS).
# Shown are actives, neighbours in structure and some others; about 12% of the full set was active somewhere.
# G9a inh – qHTS Assay for Inhibitors of Histone Lysine Methyltransferase G9a; Potency, µM (doses to about 102 µM), for inactives: at the highest dose activity, negative = inhibition, actives largely listed as inhibitors; Histone-lysine N-methyltransferase EHMT2 (Homo sapiens), Q96KQ7; G9a H3K9 monomethylation, AlphaScreen, 2 h; hit rate 8.8% among 350,000; note: % is set by controls: 0 for no effect and ±100 for the full control effect; nearly all actives have a fitted effect of over 75% in size
# Target sequence (Q96KQ7 913-1193 limits assumed): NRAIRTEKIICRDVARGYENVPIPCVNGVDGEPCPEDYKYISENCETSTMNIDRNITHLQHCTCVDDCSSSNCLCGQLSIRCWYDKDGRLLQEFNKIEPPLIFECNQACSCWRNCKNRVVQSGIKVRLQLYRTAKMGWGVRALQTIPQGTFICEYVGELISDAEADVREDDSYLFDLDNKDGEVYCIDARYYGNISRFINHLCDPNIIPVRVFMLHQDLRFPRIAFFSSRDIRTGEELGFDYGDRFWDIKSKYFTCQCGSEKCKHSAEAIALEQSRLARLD
#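 G9a (20 nM) preincubated 15 min RT with compounds, then 500 nM biotinylated H3K9 peptide and 20 uM SAM added; 2 h RT reaction. Monomethyl-H3K9 product detected by AlphaScreen with anti-H3K9me1 antibody, streptavidin donor and anti-rabbit IgG acceptor beads.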
# HP1b chromo inh – HTS for Inhibitors of HP1-beta Chromodomain Interactions with Methylated Histone Tails. Chromobox protein homolog 1 (Homo sapiens), P83916. AlphaScreen HP1-beta / biotin-H3K9me3 peptide binding. Potency, µM (titrated, usually from 114 µM), inactives show at the top dose activity change, negative = inhibition, actives largely listed as inhibitors. hit rate 0.56% among 390,000; note: nearly all actives have a fitted effect of over 70% in size
# Target sequence (P83916 whole entry, looked up): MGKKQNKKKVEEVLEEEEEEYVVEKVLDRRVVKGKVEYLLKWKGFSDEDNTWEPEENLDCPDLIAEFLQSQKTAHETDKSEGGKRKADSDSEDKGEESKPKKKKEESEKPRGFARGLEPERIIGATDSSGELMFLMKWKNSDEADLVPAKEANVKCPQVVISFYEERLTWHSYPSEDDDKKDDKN
#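 Compound inhibition of the preformed complex between 50 nM HP1-beta and 50 nM biotinylated H3K9me3 peptide was read by AlphaScreen. Buffer was PBS pH 7.4 with 0.01% Tween-20. Incubations ran 30 min at room temperature, with 10 ug/mL donor/acceptor beads.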
# BAZ2B inh – qHTS Assay for Inhibitors of BAZ2B; AlphaScreen BAZ2B-H3K14Ac peptide displacement; Potency, µM (series often up to 114 µM), for inactives: top-dose activity change, negative = inhibition, most hits filed as inhibitors; hit rate 4.4% among 360,000; note: % is set by controls: 0 for no effect and ±100 for the full control effect; nearly all actives have a fitted effect of over 60% in size
#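 BAZ2B (50 nM) with biotin-H3(5-23)K14Ac peptide (50 nM) in PBS pH 7.4, 0.01% Tween-20, preformed 30 min, then compound 30 min at room temperature; top concentration 110uM. AlphaScreen streptavidin donor/nickel chelate acceptor beads (10 ug/mL final), 20 min dark, signal read.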
# JMJD2A Tudor inh – qHTS Assay for Inhibitors of JMJD2A-Tudor Domain; AlphaScreen JMJD2A-Tudor / H3K4me3 peptide binding; Potency, µM (top dose mostly 114 µM), inactives show at the highest dose activity change, negative = inhibition, most hits filed as inhibitors; hit rate 4.4% among 390,000; note: % is set by controls: 0 for no effect and ±100 for the full control effect; nearly all actives have a fitted effect of over 50% in size
# Sfp PPTase inh – qHTS Assay for Inhibitors of Bacillus subtilis Sfp phosphopantetheinyl transferase (PPTase) | 4'-phosphopantetheinyl transferase ffp (Bacillus subtilis), Q9F4F7 | Biochemical Sfp PPTase activity, qHTS | Potency, µM, inactives show largest response in the series, negative = inhibition, usual class: inhibitors | hit rate 3.5% among 310,000;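 note: the enzyme is Sfp with the accession as filed and its product quenches rhodamine fluorescence; 0% = enzyme reaction without inhibitor and -100% = no enzyme wells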
#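 Compounds were incubated with enzyme (final 15 nM) for 15 min at room temperature before substrate addition started the reaction. Fluorescence at 525 nm excitation, 598 nm emission was recorded immediately and after 30 minutes.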
# Starred values were filed as active, the others as inactive; ? = inconclusive; / = no result given; ! = a repeat was not active; [ ] = remark or other dose. Calls come from the whole dose curve; as a rule, active = well fitted curve in the direction sought with a large enough effect; inconclusive = small, poorly fitted or top-dose-only effect, or another doubt; inactive = no such curve, though single readings can be large; an effect the other way counts as inactive or inconclusive. Potency is the fitted concentration of half-maximal effect.
SMILES,G9a inh,HP1b chromo inh,BAZ2B inh,JMJD2A Tudor inh,Sfp PPTase inh
ClCC1=Nc2cccc3cccc(c23)N1,?,/,79µM*,/,63µM*
CCc1nnc(SCc2ccc(F)cc2Cl)c2cc3sccc3n12,-16%[59 µM],45%,-12%,-6%,/
Cc1cccc(C(=O)NN2C(=O)C3C(c4ccccc4)C=CC(c4ccccc4)C3C2=O)c1 (centres undefined),41%,23%,10%[57.1 µM],-13%,40%
C/C(=N\Nc1nccnc1Cl)c1ccc([N+](=O)[O-])cc1,18%[59 µM],-4%,-19%,-14%,79µM*
CCOC(=O)c1csc(N/N=C2\CCCc3ccccc32)n1,25µM*,21%,?,?,79µM*
CNC[C@H](NC[C@@H](NCCCc1ccccc1)c1ccccc1)[C@H](C)O,-18%,34%,-33%,-23%,19%
Cc1ccc(C)c(Cn2c(=O)c3c(nc4n3CCN4c3ccccc3)n(C)c2=O)c1,-32%[59 µM],7%,-14%,-19%,/
CN(CC(=O)N1CCN(Cc2ccccc2)CC1)S(=O)(=O)c1ccc(F)cc1,/,19%,6%,-13%,1%
COc1cc2c3c(c1)/C(=C1/SC(NC(C)=O)=NC1=O)C(=O)N3C(C)(C)C=C2C,?,?,20µM*,?,35µM*
Cc1cc(C)c(NC(=S)NC(CO)(CO)CO)c(C)c1,10µM*,16%,2%,89µM*,-6%
CCOc1ccc(-n2c(-c3ccccc3)nnc2-c2ccccc2)cc1,9%,2%,0%,5%,-1%
CSCCC(NC(=O)/C(=C\c1ccco1)NC(=O)c1ccco1)C(=O)O (centres undefined),?,29%,-6%,-15%,-21%
CN(C)c1ccc(Nc2ncnc3sc4c(c23)CCCC4)cc1,?,22µM*,32µM*,25µM*,/
COc1ccc(C(NCC(=O)Nc2c(C)cccc2C)c2ccccc2)cc1 (centres undefined),?,28µM*,32µM*,20µM*,?
COc1ccccc1NS(=O)(=O)c1cc(C(=O)NC2CC(C)(C)NC(C)(C)C2)ccc1Cl,/,49%,/,-2%,/
Cc1ccc(NC(=O)CCNS(=O)(=O)c2ccc3[nH]c(=O)oc3c2)cc1F,22%[59 µM],35%,-15%,-17%,20%
Cc1ccc(C2CC2c2n[nH]c(=S)n2-c2ccc(Cl)cc2)cc1 (centres undefined),22µM*,-5%,-35%,-14%,20%
COc1ccccc1N1CCN(S(=O)(=O)c2cc3c(cc2C)NC(=O)CO3)CC1,79µM*,18%,-29%,-31%,4%
COc1cc(/C=C/CN2CCN(Cc3ccc(C)o3)C(CCO)C2)ccc1O (centres undefined),79µM*,-14%,-24%,-20%,2%
CCOC(=O)N1CCN(C(=O)Nc2sc3nc4n(c(=O)c3c2C)CCC(C)CC4)CC1 (centres undefined),32µM*,9%,-35%,-29%,-10%
CC(C)CCN1C(=O)c2ccc(C(=O)Nc3cc(C(=O)O)cc(C(=O)O)c3)cc2C1=O,-1%,27%,-20%,-5%,11%
O=C(NCCCn1ccnc1)c1ccc(-c2ccccc2)cc1,15%,24%,?,-17%,12%
CNC(=S)N/N=C/c1cc(C)n(-c2ccc(Cl)c(Cl)c2)c1C,45µM*,?,35µM*,?,-8%
Cc1cc(C)n(-c2nc(C)c(C)c(=O)n2CC(=O)Nc2ccc(OC(F)(F)F)cc2)n1,0%[59 µM],60%,2%,-9%,/
O=C(NCCSc1ccc(Cl)cc1)c1ccco1,-14%,33%,3%,-18%,4%
SMILES,G9a inh,HP1b chromo inh,BAZ2B inh,JMJD2A Tudor inh,Sfp PPTase inh
COC1=C(Nc2ccc(OC)cc2)C(=O)C(OC)=C(Nc2ccc(OC)cc2)C1=O,/,11%,/,-12%,/
Cc1ccc(S(=O)(=O)Nc2ccc(O)c3cccnc23)cc1,?,-7%,-23%,?,11%
CCOC(=O)C1=C(C)NC(=O)NC1c1ccc(N(CC)CC)cc1 (centres undefined),45µM*,10%,-37%,?,7%
O=C(Nc1ccccc1)OC[C@H](CN1CCCCC1)OC(=O)Nc1ccccc1,26%[21.5 µM],/,/,/,14%
Cc1cc(C(=O)CSc2ncccn2)c(C)n1-c1cccc(F)c1,?,-5%,-39%,-29%,-26%
Cc1cc(NC(=O)c2cccc(Oc3ccccc3)c2)n[nH]1,-37%,39%,?,-24%,6%
CCOC(=O)[C@@H]1[C@H]2COc3cc(OC)ccc3[C@H]2N2C(=O)N(c3ccc(F)cc3)C(=O)[C@@]12C,8%,34%,-27%,-18%,11%
O=[N+]([O-])c1cc(-c2nnc(Nc3ccccc3)c3ccccc23)ccc1N1CCOCC1,?,3%,?,?,3%
CSc1ccc(CN2CCCN(C)CC2)cc1,10µM*,?,56µM*,13µM*,-4%
COc1ccccc1Nc1c2c(nc3ccc(NC(=O)c4ccc(N(C)C)cc4)cc13)CCCC2,7.9µM*,-22%,4µM*,16µM*,/
O=C(NNc1cc(Cl)ccc1Cl)C1CCC1,50µM*,-5%,0%,71µM*,14%
C=CCNc1nc(C(=O)OCC(=O)Nc2ccc(S(N)(=O)=O)cc2)cs1,-36%,0%,89µM*,?,/
COc1cc(/C=N/N(C)c2ccccc2)cc(Cl)c1O,?,22µM*,45µM*,25µM*,?
CCCc1ccc(-c2cc(N)n[nH]2)cc1,22%,9%,79µM*,-27%,11%
CC1CCCCN1C(=O)c1ccc(OC2CCN(S(=O)(=O)N(C)C)CC2)cc1 (centres undefined),2%,35%,-5%,-6%,9%
O=C(Nc1ccccc1N1CCCCC1)c1ccc([N+](=O)[O-])o1,11µM*,45µM*,11µM*,?,/
COc1ccc(CNC(=O)[C@H]2C[C@@H]2[C@H](NP(=O)(c2ccccc2)c2ccccc2)c2ccccc2)cc1OC,/,/,/,/,8%
COc1ccccc1-c1cc(N(C)Cc2ccco2)ncn1,4%[0.501 µM],/,/,/,-18%
CC1CN(S(=O)(=O)c2ccc(C(=O)Nc3nnc(-c4ccco4)o3)cc2)CC(C)O1 (centres undefined),?,51%,?,-26%,19%
Cc1ccc(NC(=O)C(C)SCc2nc3sc4c(c3c(=O)[nH]2)CCCC4)nc1 (centres undefined),-10%,38%,-21%,0%,10%
Cc1[nH][nH]c(=O)c1C(c1ccc(-c2ccccc2C(=O)O)o1)c1c(C)[nH][nH]c1=O,3.5µM*,-1%,35µM*,89µM*,?
O=c1c(CO)cc(CO)cc(CO)c1O,/,15%,10µM*,22µM*,?
COc1ccc(/C=N/n2c(-c3ccccc3)n[nH]c2=S)cc1,1.4µM*,-16%,?,25µM*,-6%
Cc1nc(Cc2nnc(SCC(=O)N3CCN(c4ccccc4)CC3)o2)cs1,45µM*,15%,-2%,-14%,/
